Each structure is given as a SMILES string. Calls of active or inactive are those of the source.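 How the source made its calls: active means concentration cutting cell viability by half at or below 20 µM after three days; inconclusive means half-viability concentration between 20 and 30 µM; inactive means half-viability concentration of 30 µM or more.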

This experiment is described as follows: qHTS for Inducers of the Endoplasmic Reticulum Stress Response (ERSR) in Human Glioma: Hit Validation in Cytotoxic Counterscreen. The conditions noted are these: U87-MG glioma viability, CellTiter-Glo ATP luminescence, 72 h. The source says:
Primary protein unfolding takes place for many diseases, including diabetes and hypoxia, , and triggers a reaction in the cells called ER stress response (ERSR). ). ERSR is designed as a repair mechanism, but ultimately leads to cell death via apoptosis if conditions triggering protein unfolding persist (1). The molecular clue to ERSR activation is the enhancement of the expression of key molecular chaperones, including the glucose regulated protein (GRP) 78. GRP78 is the main sensor for protein folding and the main actuator of the ERSR. In a collaboration between the Southern Research Institute and the NIH Chemical Genomics Center, a cell based screen was developed that reliably uses GRP78 as a sensor to identify small molecules as inducers of ERSR. In resting conditions, GRP78 binds proteins and acts as a natural repressor. Once unfolded proteins are present in the ER, GRP78 releases some of the repressors and binds to the unfolded proteins. The release of the repressors executes the ERSR program. Using a human glioma cell line in a miniaturized, luminescent format, a high-throughput screen was developed to identify actuators of the ERSR. This assay validates the hits identified in the primary screen in this cytotoxic counterscreen. Activity is undesirable in this assay. NIH Chemical Genomics Center [NCGC] NIH Molecular Libraries Probe Centers Network [MLPCN] MLPCN Grant: DA031669 Assay Submitter (PI): Maurizio Grimaldi, Southern Research Institute (1) Soboloff, J. and S. A. Berger (2002). "Sustained ER Ca2+ depletion suppresses protein synthesis and induces activation-enhanced cell death in mast cells." J Biol Chem 277(16): 13812-20.
Wild type U87-MG are dispensed at density 1000 cells/well into Greiner white solid bottom 1536-well assay plates. […] The plates are incubated at room temperature for 10 minutes and read in a ViewLux high-throughput CCD imager (PerkinElmer), wherein end-point measurements of luminescence through the quantitation of the ATP content, an indicator of metabolically active cells, are acquired.
On to `CC(=O)N1CCOc2cc(S(=O)(=O)Nc3c(C)cccc3C(C)C)c(Cl)cc21`, for which the outcome was inactive.
The result for `Cc1ccc(-c2cc(NC(=O)C(C)Oc3ccc(C)c(C)c3)on2)cc1` (stereo not drawn) reads “inactive”.
With `CC(C)Cc1nn2c(=O)cc(COC(=O)CNC(=O)c3ccc(C(C)(C)C)cc3)nc2s1` the entry was “inactive”.

The values above are taken from PubChem BioAssay AID624348 (National Center for Advancing Translational Sciences (NCATS), 2012).
